Measurements published in PubChem BioAssay (NCATS).
Values joined by “and” are separate entries in the source; they are usually repeats but may differ in a detail not shown here. Equal values may be shown once. Records with an inconclusive call do not appear. Active and inactive are the calls of the source. Unless noted, the call rests on the fitted dose curve.

What was measured:
[1] = target: Cytochrome P450 3A4 (Homo sapiens) (UniProt P08684); experiment: qHTS Assay for Inhibitors and Substrates of Cytochrome P450 3A4 (AID 884; active means well fitted curve in the direction sought with a large enough effect; an effect the other way counts as inactive or inconclusive; further: on the % scale 0 is the no-effect control and ±100 the full control effect; nearly all actives have a fitted effect of over 50% in size)
Cytochrome P450 3A4 (Homo sapiens), sequence (P08684 whole entry, looked up): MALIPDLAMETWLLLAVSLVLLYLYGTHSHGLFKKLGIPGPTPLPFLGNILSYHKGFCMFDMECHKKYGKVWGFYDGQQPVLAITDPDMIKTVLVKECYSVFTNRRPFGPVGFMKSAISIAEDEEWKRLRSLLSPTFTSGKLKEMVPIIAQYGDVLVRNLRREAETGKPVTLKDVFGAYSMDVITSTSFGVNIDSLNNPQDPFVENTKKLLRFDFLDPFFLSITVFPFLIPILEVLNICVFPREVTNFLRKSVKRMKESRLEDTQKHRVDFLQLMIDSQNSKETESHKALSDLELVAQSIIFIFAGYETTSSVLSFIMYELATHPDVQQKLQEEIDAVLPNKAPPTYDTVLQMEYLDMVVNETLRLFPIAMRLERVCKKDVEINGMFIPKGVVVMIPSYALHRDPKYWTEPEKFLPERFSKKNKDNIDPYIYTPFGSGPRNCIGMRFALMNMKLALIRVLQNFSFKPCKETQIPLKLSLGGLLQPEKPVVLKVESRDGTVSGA
Method in brief: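 Luminescent readout of luciferin produced by CYP3A4 (20 nM) dealkylation of Luciferin-PPXE, 25 uM (its KM). NADPH-driven reaction ran 60 min at RT after 10 min compound preincubation; data scaled to 57 uM ketoconazole as 100% inhibition.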

[2] = Confirmation and Secondary Assay for Modulators of Hemoglobin Beta Chain Splicing at IVS2 705 locus (AID 930; active means well fitted curve in the direction sought with a large enough effect; an effect the other way counts as inactive or inconclusive;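 further: HeLa cells stably expressing the EGFP-705 splicing reporter; GFP fluorescence per well restored by corrected splicing of the IVS2-705 intron in EGFP; % of control where 0% means no effect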)
Method in brief: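 Stable HeLa line with EGFP disrupted by mutant beta-globin intron 2 (705). Overnight attachment, then 2 days of compound at 37C, 5% CO2. Signal: peak GFP intensity summed over objects 5-250 µm.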

[3] = qHTS Assay for Lipid Storage Modulators (AID 1519); settings: Drosophila S3 cells, BODIPY lipid droplet/cell ratio, laser cytometry, cells loaded with oleic acid
Method in brief: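 Cells seeded at 5,000 per well were treated with compounds over a concentration series and loaded with oleic acid (400 uM, as added). Lipid droplet fluorescence (488 nm excitation, 500-530 nm channel) was read by laser-scanning cytometry and normalized to 20 uM Triacsin C.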

[4] = target: Estrogen receptor (Homo sapiens) (UniProt P03372); experiment: qHTS assay for small molecule antagonists of estrogen receptor alpha signaling (AID 588513; active means well fitted curve in the direction sought with a large enough effect in the signal ratio, with a control signal flat, not every such curve was filed as active; the % refers to the signal ratio; further: on the % scale 0 is the no-effect control and ±100 the full control effect)
Estrogen receptor (Homo sapiens), sequence (P03372 whole entry, looked up): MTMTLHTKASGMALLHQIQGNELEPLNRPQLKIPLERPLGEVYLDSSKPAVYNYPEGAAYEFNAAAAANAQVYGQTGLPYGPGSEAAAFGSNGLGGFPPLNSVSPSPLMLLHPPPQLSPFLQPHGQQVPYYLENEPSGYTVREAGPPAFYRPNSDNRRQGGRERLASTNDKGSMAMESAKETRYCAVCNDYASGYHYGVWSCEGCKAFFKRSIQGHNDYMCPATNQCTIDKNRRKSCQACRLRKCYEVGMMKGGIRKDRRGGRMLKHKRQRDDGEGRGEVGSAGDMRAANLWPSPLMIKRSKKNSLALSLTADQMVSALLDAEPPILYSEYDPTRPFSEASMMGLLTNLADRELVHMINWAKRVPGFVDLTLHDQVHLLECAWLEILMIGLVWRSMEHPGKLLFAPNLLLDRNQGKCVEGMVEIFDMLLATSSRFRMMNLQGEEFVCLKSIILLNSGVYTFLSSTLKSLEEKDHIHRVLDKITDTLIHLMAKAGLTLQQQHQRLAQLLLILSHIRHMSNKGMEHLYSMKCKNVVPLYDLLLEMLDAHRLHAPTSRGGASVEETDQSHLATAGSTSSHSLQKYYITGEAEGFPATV
Method in brief: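 Fluorescence from CCF4 substrate after 2 h at room temperature gave reporter activity; cells had been exposed to compound and 0.5nM 17-beta-estradiol for 18 h at 37 C. Hill-equation fitting yielded IC50 and maximal response.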

[5] = target: Estrogen receptor (Homo sapiens) (UniProt P03372); experiment: qHTS assay for small molecule agonists of estrogen receptor alpha signaling (AID 588514);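 further: 0% = vehicle only and 100% = reference agonist; nearly all actives have a fitted effect of over 70% in size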
Method in brief: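 Fluorescence from CCF4 cleavage reports ER-alpha-driven beta-lactamase expression in HEK 293 cells treated 18 hrs at 37 C. Data normalized to 17-beta-estradiol (20 nM) and DMSO, fitted to Hill equation.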

[6] = target: Bile acid receptor (Homo sapiens) (UniProt Q96RI1); experiment: qHTS assay for small molecule antagonists of farnesoid X receptor signaling (AID 588526); further: on the % scale 0 is the no-effect control and ±100 the full control effect
Bile acid receptor (Homo sapiens), sequence (Q96RI1 whole entry, looked up): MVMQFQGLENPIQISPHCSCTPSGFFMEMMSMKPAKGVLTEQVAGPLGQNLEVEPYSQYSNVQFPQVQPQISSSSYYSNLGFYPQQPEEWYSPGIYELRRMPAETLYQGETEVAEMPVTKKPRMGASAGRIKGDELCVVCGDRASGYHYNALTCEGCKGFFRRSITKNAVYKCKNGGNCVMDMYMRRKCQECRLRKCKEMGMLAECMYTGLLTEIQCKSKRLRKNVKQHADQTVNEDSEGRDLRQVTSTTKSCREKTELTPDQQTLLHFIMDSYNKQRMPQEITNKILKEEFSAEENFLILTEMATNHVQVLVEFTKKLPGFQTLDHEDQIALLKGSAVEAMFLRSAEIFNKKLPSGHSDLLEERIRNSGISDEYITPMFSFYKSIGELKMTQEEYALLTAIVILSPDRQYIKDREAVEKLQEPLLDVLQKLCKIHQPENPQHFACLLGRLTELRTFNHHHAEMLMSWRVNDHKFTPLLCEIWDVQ
Method in brief: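 Concentration-response titrations were fitted to the Hill equation for half-maximal inhibition and maximal response, with data normalised to 50 uM chenodeoxycholic acid and DMSO control wells. Cells: FXR-UAS-bla HEK293T, dialyzed FBS.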

[7] = target: Bile acid receptor (Homo sapiens) (UniProt Q96RI1); experiment: qHTS assay for small molecule agonists of farnesoid X receptor signaling (AID 588527); settings: HEK293T FXR-UAS-bla, beta-lactamase ratio, 16 h; stronger effect = higher value;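 further: 0% = vehicle basal and 100% = reference agonist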
Method in brief: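 Quantitative HTS used FXR-UAS-bla HEK293T cells with 16 h compound incubation at 37 C. EC50 values came from concentration-response curves normalized to chenodeoxycholic acid.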

[8] = target: Glucocorticoid receptor (Homo sapiens) (UniProt P04150); experiment: qHTS assay for small molecule agonists of glucocorticoid receptor signaling (AID 588532; active means well fitted curve in the direction sought with a large enough effect in the signal ratio, with a control signal flat; the % refers to the signal ratio;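 further: 100% = dexamethasone at 0.1 µM and 0% = DMSO only wells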); settings: HeLa MMTV-bla, beta-lactamase ratio, agonist, 18 h; stronger effect = higher value; percent of dexamethasone control, DMSO zero
Glucocorticoid receptor (Homo sapiens), sequence (P04150 whole entry, looked up): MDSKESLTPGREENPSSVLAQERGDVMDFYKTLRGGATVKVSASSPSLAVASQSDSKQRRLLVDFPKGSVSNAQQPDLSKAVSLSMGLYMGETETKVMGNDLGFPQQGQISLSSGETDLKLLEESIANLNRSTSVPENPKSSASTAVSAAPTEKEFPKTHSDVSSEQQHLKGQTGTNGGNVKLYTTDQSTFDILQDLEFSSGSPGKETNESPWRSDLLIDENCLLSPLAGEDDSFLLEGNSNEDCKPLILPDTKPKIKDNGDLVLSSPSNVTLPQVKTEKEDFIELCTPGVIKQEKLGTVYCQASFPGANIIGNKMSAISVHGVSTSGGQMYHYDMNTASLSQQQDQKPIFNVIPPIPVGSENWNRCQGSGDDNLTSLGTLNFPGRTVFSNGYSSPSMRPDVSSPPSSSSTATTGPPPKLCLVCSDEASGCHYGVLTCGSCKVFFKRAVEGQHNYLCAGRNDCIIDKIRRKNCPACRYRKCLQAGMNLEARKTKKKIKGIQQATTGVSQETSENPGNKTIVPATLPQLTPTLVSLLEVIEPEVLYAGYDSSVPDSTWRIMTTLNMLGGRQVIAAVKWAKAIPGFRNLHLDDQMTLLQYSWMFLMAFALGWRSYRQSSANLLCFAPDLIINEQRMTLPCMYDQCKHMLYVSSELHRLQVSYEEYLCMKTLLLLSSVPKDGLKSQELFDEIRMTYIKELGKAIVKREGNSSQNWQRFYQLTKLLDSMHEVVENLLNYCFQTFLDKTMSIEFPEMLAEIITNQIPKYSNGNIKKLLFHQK
Method in brief: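 Titration series, up to 92 uM, applied to GRE-bla HeLa cells for 18 h at 37 C. Detection by CCF4 FRET substrate after 2 h at RT.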

[9] = target: Glucocorticoid receptor (Homo sapiens) (UniProt P04150); experiment: qHTS assay for small molecule antagonists of glucocorticoid receptor signaling (AID 588533; active means well fitted inhibition curve with a large enough effect in the signal ratio, with a control signal flat, not every such curve was filed as active; the % refers to the signal ratio;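 further: cells stimulated with 2 nM dexamethasone as agonist; on the % scale 0 is the no-effect control and ±100 the full control effect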)
Method in brief: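 Antagonist-mode qHTS: compound titrations added to GRE-bla HeLa cells, then dexamethasone 2 nM final; 18 h, 37 C. CCF4 FRET fluorescence normalized to dexamethasone and DMSO; IC50 from Hill fit.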

[10] = target: Peroxisome proliferator-activated receptor delta (Homo sapiens) (UniProt Q03181); experiment: qHTS assay for small molecule agonists of peroxisome proliferator-activated receptor delta signaling (AID 588534);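 further: 0% = DMSO basal wells and 100% = positive control agonist at 10 µM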
Peroxisome proliferator-activated receptor delta (Homo sapiens), sequence (Q03181 whole entry, looked up): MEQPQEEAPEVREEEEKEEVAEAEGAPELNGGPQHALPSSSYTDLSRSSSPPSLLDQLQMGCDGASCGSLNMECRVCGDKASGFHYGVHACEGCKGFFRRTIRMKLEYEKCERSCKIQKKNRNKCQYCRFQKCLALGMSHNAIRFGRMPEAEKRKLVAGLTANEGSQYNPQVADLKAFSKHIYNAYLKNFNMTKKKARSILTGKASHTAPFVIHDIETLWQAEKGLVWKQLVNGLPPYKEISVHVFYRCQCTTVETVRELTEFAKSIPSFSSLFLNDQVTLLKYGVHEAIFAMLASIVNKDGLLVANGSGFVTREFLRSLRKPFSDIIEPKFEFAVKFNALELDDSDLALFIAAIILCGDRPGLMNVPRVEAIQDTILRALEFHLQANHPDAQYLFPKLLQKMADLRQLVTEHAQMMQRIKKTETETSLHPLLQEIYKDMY
Method in brief: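 EC50 and efficacy values derive from Hill fits of a concentration series in a beta-lactamase reporter cell assay. Exposure is 18 hrs at 37 C, with CCF4 fluorescence as the readout.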

[11] = qHTS assay for small molecule antagonists of peroxisome proliferator-activated receptor delta signaling (AID 588535); settings: HEK293T PPARd-UAS-bla, beta-lactamase FRET ratio, 18 h; 460 nm channel;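 further: cells co-treated with a PPAR-delta agonist as stimulator during compound exposure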
Method in brief: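 Compounds tested in titration on PPAR-delta-UAS-bla HEK293T cells grown in charcoal/dextran-stripped serum (2%); beta-lactamase activity read via CCF4 emission at 460 and 530 nm.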

[12] = target: Peroxisome proliferator-activated receptor gamma (Homo sapiens) (UniProt P37231); experiment: qHTS assay for small molecule agonists of peroxisome proliferator-activated receptor gamma signaling (AID 588536; active means well fitted curve in the direction sought with a large enough effect in the signal ratio, with a control signal flat, not every such curve was filed as active; the % refers to the signal ratio;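 further: 0% = DMSO basal wells and 100% = rosiglitazone at 2 µM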)
Peroxisome proliferator-activated receptor gamma (Homo sapiens), sequence (P37231 whole entry, looked up): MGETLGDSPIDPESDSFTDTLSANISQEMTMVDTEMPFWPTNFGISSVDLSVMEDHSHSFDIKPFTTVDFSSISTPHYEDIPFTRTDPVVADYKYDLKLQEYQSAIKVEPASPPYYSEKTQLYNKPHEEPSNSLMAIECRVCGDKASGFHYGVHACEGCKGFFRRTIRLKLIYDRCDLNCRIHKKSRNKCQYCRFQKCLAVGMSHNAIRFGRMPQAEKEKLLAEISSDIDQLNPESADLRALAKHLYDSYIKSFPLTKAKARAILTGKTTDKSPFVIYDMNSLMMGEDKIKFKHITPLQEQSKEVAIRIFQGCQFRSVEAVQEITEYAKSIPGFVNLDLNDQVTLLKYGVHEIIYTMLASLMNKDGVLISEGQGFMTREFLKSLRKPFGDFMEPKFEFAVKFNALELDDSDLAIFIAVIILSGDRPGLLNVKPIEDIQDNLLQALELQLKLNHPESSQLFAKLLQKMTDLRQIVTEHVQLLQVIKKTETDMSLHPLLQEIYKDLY
Method in brief: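 Using GeneBLAzer HEK293 cells, response was quantified by CCF4 fluorescence and normalized between basal DMSO (0%) and rosiglitazone 2 uM (100%); curves yielded half-maximal stimulation concentration and efficacy.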

[13] = target: Vitamin D3 receptor (Homo sapiens) (UniProt P11473); experiment: qHTS assay for small molecule antagonists of vitamin D receptor signaling (AID 588541);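 further: receptor activated by calcitriol during compound treatment; on the % scale 0 is the no-effect control and ±100 the full control effect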
Vitamin D3 receptor (Homo sapiens), sequence (P11473 whole entry, looked up): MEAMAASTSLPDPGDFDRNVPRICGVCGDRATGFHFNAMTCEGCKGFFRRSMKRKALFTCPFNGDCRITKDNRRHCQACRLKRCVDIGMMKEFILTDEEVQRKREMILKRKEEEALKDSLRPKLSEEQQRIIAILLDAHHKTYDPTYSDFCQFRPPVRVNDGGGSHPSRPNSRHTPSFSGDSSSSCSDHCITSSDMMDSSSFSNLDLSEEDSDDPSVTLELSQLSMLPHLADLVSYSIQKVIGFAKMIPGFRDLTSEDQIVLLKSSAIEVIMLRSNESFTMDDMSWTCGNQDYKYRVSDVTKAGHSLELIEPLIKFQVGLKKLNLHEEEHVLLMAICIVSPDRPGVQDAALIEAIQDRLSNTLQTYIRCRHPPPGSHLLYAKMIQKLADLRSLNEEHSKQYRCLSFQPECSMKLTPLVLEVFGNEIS
Method in brief: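 VDR-UAS-bla HEK293T cells (2000/well, 2% charcoal-stripped FBS) were treated with titrated compounds plus 1-alpha,25-dihydroxyvitamin D3 (50 nM or 3 nM final) for 16 h at 37 C. CCF4 beta-lactamase fluorescence was read; Hill fits gave IC50.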

[14] = qHTS assay for small molecule agonists of retinoid X receptor alpha signaling (AID 588544); settings: HEK293T RXRa-UAS-bla, beta-lactamase reporter, 18 h; 530 nm emission

COP(N)(=O)SC (stereo unspecified)
inactive: Potency [1] | Potency [2] | activity change, negative = inhibition ([3]; at 57.5 µM (top of the series)) 4.67% | Potency [4] | Potency [5] | outcome [6] | activation [7] 2.48% | activation [8] -1.71% and 14.7% | Potency [9] | outcome [10] | outcome [12] | outcome [13]
-14.8% and -10.1%: max response [14]
57.3% and -26.4%: max response [11]
6.43%: max response ([3]; measured here: lipid channel max response)
0.934%: max response ([3]; measured here: cell count channel max response)
